Experiment in all cases: Confirmatory Screen for Target Class Profiling of Small Molecule Inhibitors of Methyltransferases (AID 1745852); on activity change, negative = inhibition: on the % scale 0 is the no-effect control and ±100 the full control effect
Test [1] addresses Catechol O-methyltransferase (Homo sapiens) (UniProt P21964). The conditions noted are these: MTase-Glo luminescence, SAH detection, recombinant enzyme; measured here: COMT max response; stronger effect = lower value.
Test [2] deals with Guanidinoacetate N-methyltransferase (Homo sapiens) (UniProt Q14353). The conditions noted are these: MTase-Glo luminescence, SAH detection, recombinant enzyme; activity change, negative = inhibition: at 57.3 µM (top of the series) unless noted; series mostly up to 57.3 µM.
Test [3] concerns the target Nicotinamide N-methyltransferase (Homo sapiens) (UniProt P40261). The conditions noted are these: MTase-Glo luminescence, SAH detection, recombinant enzyme; measured here: NNMT max response; stronger effect = lower value.
In test [4] the target is Phenylethanolamine N-methyltransferase (Homo sapiens) (UniProt P11086). The conditions noted are these: MTase-Glo luminescence, SAH detection, recombinant enzyme; measured here: PNMT max response; stronger effect = lower value.

The source made the active and inactive calls. The call rests on the fitted dose curve.
Potency means the concentration at half of the fitted maximal effect.

Chain of Phenylethanolamine N-methyltransferase (Homo sapiens) (P11086 whole entry, looked up): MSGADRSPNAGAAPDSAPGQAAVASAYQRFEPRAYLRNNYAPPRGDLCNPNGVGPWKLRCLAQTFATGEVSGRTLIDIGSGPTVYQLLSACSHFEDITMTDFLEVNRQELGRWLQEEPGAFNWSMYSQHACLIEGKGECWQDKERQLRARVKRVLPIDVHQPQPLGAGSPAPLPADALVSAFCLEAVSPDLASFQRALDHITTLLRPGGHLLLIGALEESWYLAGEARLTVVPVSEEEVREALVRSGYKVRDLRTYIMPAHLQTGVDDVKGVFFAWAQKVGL
Chain of Nicotinamide N-methyltransferase (Homo sapiens) (P40261 whole entry, looked up): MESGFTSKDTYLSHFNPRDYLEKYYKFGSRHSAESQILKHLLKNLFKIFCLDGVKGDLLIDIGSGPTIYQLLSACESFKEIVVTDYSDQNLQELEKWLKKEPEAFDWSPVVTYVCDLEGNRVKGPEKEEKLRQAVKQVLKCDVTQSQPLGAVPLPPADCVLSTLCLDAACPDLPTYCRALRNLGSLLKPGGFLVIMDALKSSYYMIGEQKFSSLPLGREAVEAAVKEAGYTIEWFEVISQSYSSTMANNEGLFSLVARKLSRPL
Chain of Catechol O-methyltransferase (Homo sapiens) (P21964 whole entry, looked up): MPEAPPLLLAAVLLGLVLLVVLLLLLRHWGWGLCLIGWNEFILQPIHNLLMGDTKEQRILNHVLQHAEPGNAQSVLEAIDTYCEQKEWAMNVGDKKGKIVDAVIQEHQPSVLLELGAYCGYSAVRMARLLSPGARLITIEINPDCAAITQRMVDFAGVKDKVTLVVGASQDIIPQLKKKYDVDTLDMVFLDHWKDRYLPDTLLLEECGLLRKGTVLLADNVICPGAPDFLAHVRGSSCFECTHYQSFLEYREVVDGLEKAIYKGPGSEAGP

As to `O=C(CCc1nnc2n(Cc3ccc(Cl)cc3)c(=O)c3ccccc3n12)NCCN1CCCC1`, the activity in test [1] was 4.15%; in test [3], -12.3%; in test [4], 0%. For the same molecule, the activity change, negative = inhibition in test [2] came to 1.71%.

`COc1ccc(-c2n[nH]n3c2nc(=O)c2ccc(C(=O)NCc4ccc(OC)c(OC)c4)cc23)cc1`: the results for the activity in test [1], in test [3] and in test [4] were -3.17%, 0.962% and 0.793%, respectively. Further, in test [2], the activity change, negative = inhibition was determined as 0.217%.

For the molecule `COc1ccc(CCNC(=O)c2ccc3c(=O)nc4c(-c5ccccc5)n[nH]n4c3c2)cc1OC`, the figures for the activity in test [1], in test [3] and in test [4] were -11.8%, -10.5% and -12.5%, respectively. For the same molecule, in test [2], the Potency is 0.0961 µM (active).

`CC1(C(=O)NC2CCCCC2)Cn2c(c(-n3cccc3)c3ccccc32)C(=O)N1Cc1ccccn1` (stereo not given): the activity was 0% in test [1], -45.4% in test [3] and 2.72% in test [4]. Further, the activity change, negative = inhibition in test [2] was found to be 0%.

Turning to `O=C(Nc1ccc(F)c(Cl)c1)N1CCn2cccc2C1Cc1ccccc1` (stereo not given), the activity in test [1] is -2.26%; in test [3], -5.36%; in test [4], -6.59%. Also, the activity change, negative = inhibition in test [2] is 1.87%.

For the molecule `Cc1ccc(S(=O)(=O)c2nnn3c2nc(N2CCC(N4CCCCC4)CC2)c2ccccc23)cc1C`, the activity in test [1] is -1.85%; in test [3], -9.07%; in test [4], -3.83%. In test [2], the activity change, negative = inhibition amounted to 0%.

For the molecule `COc1ccc(-c2cc(-c3cnn(C)c3)cn3cncc23)cn1`, the results for the activity in test [1], in test [3] and in test [4] were -23.7%, -36.8% and -7.46%, respectively. Further, the activity change, negative = inhibition in test [2] is -6.32% [at 85.7 µM].

`COc1cccc(-c2cccc(C(=O)N3C[C@H](CO)C[C@H](CN(C)C)C3)c2)c1`: the activity in test [1] worked out at 7.14%; in test [3] it was 0.542%; in test [4], 4.94%. The activity change, negative = inhibition in test [2] came out at 2.08%.

Take `Cn1ccc(Nc2cc3c(cn2)CN(CCc2ccccc2)CCN3)n1`: the activity in test [1] is -0.459%; in test [3] it was -5.86%; in test [4], -38.8%. Also, the activity change, negative = inhibition in test [2] was -0.578% [at 85.7 µM].

With `CC(C)Cn1c(=O)c2ccccc2n2c(CCC(=O)N3CCN(c4ccccc4)CC3)nnc12`, the figures for the activity in test [1], in test [3] and in test [4] were 2.06%, -46.8% and -1.48%, respectively. Moreover, the activity change, negative = inhibition in test [2] worked out at 0%.

Take `CN(CCc1nc2ccc(Cl)cc2[nH]1)c1cc(C2CC(O)C2)nc(N)n1` (stereo not given): the results for the activity in test [1], in test [3] and in test [4] were 4.84%, -2.79% and 3.63%, respectively. For the same molecule, the activity change, negative = inhibition in test [2] was 2.73%.

Take `CN(CCCNC(=O)CCc1nnc2n(Cc3ccccc3)c(=O)c3ccccc3n12)Cc1ccccc1`: the activity in test [1] was 1.61%; in test [3], -7.26%; in test [4], -2.41%. The activity change, negative = inhibition in test [2] came to 0%.

Consider `COCCCNC(=O)c1cnc2n[nH]c(-c3ccccc3)c2n1`, for which the activity is -62.1% in test [1], -64.3% in test [3] and -75.1% in test [4]. Besides, the Potency in test [2] is 39.3 µM (active).

Regarding `CCCC1c2cccn2CCN1C(=O)Nc1ccc(F)cc1F` (stereo not given), the activity in test [1] was -4.42%; in test [3], -4.75%; in test [4], -3.85%. In test [2], the activity change, negative = inhibition was 1.31%.

Take `CCCN1CCn2c3c(c4cc(OC)ccc42)CCN=C31`: the values for the activity in test [1], in test [3] and in test [4] were -5.03%, -6.4% and -5.52%, respectively. Besides, in test [2], the activity change, negative = inhibition was -1.32%.

As for `CC1CCCCN1CCNC(=O)CCc1nnc2n(Cc3ccc(F)cc3)c(=O)c3ccccc3n12` (stereo not given), the activity is 4.47% in test [1], -9.89% in test [3] and 0.568% in test [4]. For the same molecule, the activity change, negative = inhibition in test [2] worked out at 0%.

For the molecule `COc1ccnc(-c2nnc3ccc(Nc4cc(OC)c(OC)c(OC)c4)nn23)c1`, the activity was -13.7% in test [1], -18% in test [3] and -25.6% in test [4]. The activity change, negative = inhibition in test [2] is -8.44% [at 85.7 µM].

For the molecule `Cn1cc(CN2CCCC(COc3ccccc3C(=O)N3CCCCC3)C2)c2ccccc21` (stereo not given), the figures for the activity in test [1], in test [3] and in test [4] were 6.44%, 4.53% and 3.6%, respectively. The activity change, negative = inhibition in test [2] stood at 7.22%.

For `CC(C)NC(=O)c1ccccc1OCC1CCCN(Cc2cn(C)c3ccccc23)C1` (stereo not given), the activity amounted to 8.45% in test [1], 4.67% in test [3] and 10.4% in test [4]. Besides, in test [2], the activity change, negative = inhibition was determined as 14.4%.

With `COc1cccc(NC(=O)Cn2c(=O)oc3cc(S(=O)(=O)N4CC(C)CC(C)C4)ccc32)c1` (stereo not given), the activity in test [1] is 3.17%; in test [3], -1.21%; in test [4], -70.5%. The activity change, negative = inhibition in test [2] was found to be 0%.

As for `O=C(Nc1ccccc1)c1cnc2c(c1)N(C(=O)Cc1ccc(O)cc1)CCC2`, the results for the activity in test [1], in test [3] and in test [4] were -2.13%, -4.08% and -3.63%, respectively. In test [2], the activity change, negative = inhibition was -4.86% [at 85.7 µM].

In the case of `CCCCN(C)C(=O)c1c(C)sc2ccn(CCC)c(=O)c12`, the activity is -45.9% in test [1], -28.7% in test [3] and -13.5% in test [4]. For the same molecule, in test [2], the Potency was 12.1 µM (active).

For `CCCCCNC(=O)c1sc(=S)n2c1[nH]c(=O)c1ccc(C(=O)OC)cc12`, the activity in test [1] is -39.2%; in test [3], -59.4%; in test [4], -27%. In test [2], the Potency was 30.4 µM (active).

Turning to `CC(=O)NC1CC2(CCN(Cc3ccc(O)cc3)CC2)c2ccccc21` (stereo not given), the activity was 6.67% in test [1], 12.2% in test [3] and 5.3% in test [4]. Besides, the activity change, negative = inhibition in test [2] turned out to be 7.28% [at 85.7 µM].

Turning to `Cc1ccc2c(c1)c(=O)[nH]c1c(C(=O)NCc3ccc4c(c3)OCO4)sc(=S)n12`, the activity in test [1] was -32.7%; in test [3] it was -60.7%; in test [4], -35.6%. In addition, the Potency in test [2] is 17.1 µM (active).

Consider `O=C(CCc1ccccc1)N1CCNc2cnc(Nc3cccnc3)nc2C1`, for which the activity in test [1] was -28.2%; in test [3], -21.6%; in test [4] it was -41.2%. The activity change, negative = inhibition in test [2] was -16.6% [at 85.7 µM].

`COc1ccc(-c2nnn3c2nc(NCCc2ccc(OC)c(OC)c2)c2ccccc23)cc1`: the results for the activity in test [1], in test [3] and in test [4] were -10.5%, -12.4% and -9.28%, respectively. The activity change, negative = inhibition in test [2] was -2.81%.

`O=C(CCc1nnc2n(CCc3ccccc3)c(=O)c3ccccc3n12)N1CCC(N2CCCCC2)CC1`: the activity in test [1] was 4.18%; in test [3], -3.96%; in test [4], 0%. The activity change, negative = inhibition in test [2] is 0.438%.

As for `CCCC1=Nc2cc(C(=O)NCCCN3CCCCC3CC)ccc2Sc2ccc(C)cc21` (stereo not given), the activity in test [1] was -2.37%; in test [3], -7.02%; in test [4], 1.37%. Besides, in test [2], the activity change, negative = inhibition was 6.53%.

Consider `COc1cccc2c1OCCCN(c1cc(C3CC(O)C3)nc(N)n1)C2` (stereo not given), for which the activity came out at 5.04% in test [1], 3.54% in test [3] and 4.23% in test [4]. In test [2], the activity change, negative = inhibition came to 6.51%.

The record behind these values is PubChem BioAssay (NCATS).
